# G9a inh: blocks human histone lysine methyltransferase G9a; Q96KQ7; G9a H3K9 monomethylation, AlphaScreen, 2 h; Potency, µM (doses to about 102 µM), inactives show top-dose activity, negative = inhibition, most hits filed as inhibitors; actives 8.8% (n = 350,000); AID 504332; note: % is set by controls: 0 for no effect and ±100 for the full control effect; nearly all actives have a fitted effect of over 75% in size
# Target sequence (Q96KQ7 913-1193 limits assumed): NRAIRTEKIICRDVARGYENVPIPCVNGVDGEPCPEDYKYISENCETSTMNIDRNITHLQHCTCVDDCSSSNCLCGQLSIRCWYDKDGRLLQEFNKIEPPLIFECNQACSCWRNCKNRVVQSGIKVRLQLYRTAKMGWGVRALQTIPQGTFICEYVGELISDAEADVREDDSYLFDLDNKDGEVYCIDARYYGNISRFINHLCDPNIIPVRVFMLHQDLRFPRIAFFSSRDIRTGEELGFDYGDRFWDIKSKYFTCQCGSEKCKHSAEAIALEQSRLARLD
#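 Quantitative HTS format: methyltransferase activity on a biotin-tagged H3K9 peptide is measured by AlphaScreen, using a rabbit anti-monomethyl-H3K9 antibody with streptavidin donor and anti-IgG acceptor beads. Final levels are 20 nM enzyme, 500 nM peptide, 20 uM SAM; 2 h RT.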
# PLK1 PBD block: blocks phosphopeptide binding to human PLK1 polo-box domain | AID 720504 | Potency, µM, inactives show max response, negative = inhibition, usual class: inhibitors | actives 2.8% (n = 360,000) | Plk1 PBD binding of FITC phosphopeptide, fluorescence polarization | P53350; note: series mostly up to about 57 µM; % is set by controls: 0 for no effect and ±100 for the full control effect; nearly all actives have a fitted effect of over 65% in size
# HP1b binding inh: HP1-beta chromodomain-methylated histone interaction inhibition; P83916; AlphaScreen HP1-beta / biotin-H3K9me3 peptide binding; Potency, µM (highest dose often 114 µM), without a hit: at the highest dose activity change, negative = inhibition, most hits filed as inhibitors; actives 0.56% (n = 390,000); note: nearly all actives have a fitted effect of over 70% in size
# Target sequence (P83916 whole entry, looked up): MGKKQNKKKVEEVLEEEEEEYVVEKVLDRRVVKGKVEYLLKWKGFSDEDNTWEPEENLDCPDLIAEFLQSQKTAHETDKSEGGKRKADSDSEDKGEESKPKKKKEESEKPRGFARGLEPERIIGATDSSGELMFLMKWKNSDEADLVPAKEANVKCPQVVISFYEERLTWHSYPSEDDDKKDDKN
#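 Compound inhibition of the preformed complex between 50 nM HP1-beta and 50 nM biotinylated H3K9me3 peptide was read by AlphaScreen. Buffer was PBS pH 7.4 with 0.01% Tween-20. Incubations ran 30 min at room temperature, with 10 ug/mL donor/acceptor beads.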
# VDR inh: inhibitors of human vitamin D receptor; Potency, µM, for the others: max response, negative = inhibition, most hits filed as inhibitors; P11473; VDR-SRC2-3 peptide fluorescence polarization, 2 h; actives 0.93% (n = 400,000); AID 504847; note: % is set by controls: 0 for no effect and ±100 for the full control effect
#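 Measured by FP: displacement of SRC2-3 coactivator peptide from VDR by library compounds, following a two-hour ambient incubation.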
# BAZ2B inh: BAZ2B (human) inhibition. actives 4.4% (n = 360,000). Potency, µM (top dose mostly 114 µM), inactives show at the highest dose activity change, negative = inhibition, usual class: inhibitors. AlphaScreen BAZ2B-H3K14Ac peptide displacement; note: % is set by controls: 0 for no effect and ±100 for the full control effect; nearly all actives have a fitted effect of over 60% in size
#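 Complex of BAZ2B and biotin-H3K14Ac (50 nM apiece) forms over 30 min at RT, then faces library compounds up to 110 uM for another 30 min; AlphaScreen beads added, 20 min dark incubation, luminescence read.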
# JMJD2A Tudor inh: blocks the human JMJD2A Tudor domain; Potency, µM (top dose mostly 114 µM), for the others: at the highest dose activity change, negative = inhibition, actives largely listed as inhibitors; AlphaScreen JMJD2A-Tudor / H3K4me3 peptide binding; actives 4.4% (n = 390,000); note: % is set by controls: 0 for no effect and ±100 for the full control effect; nearly all actives have a fitted effect of over 50% in size
# Starred values were filed as active, the others as inactive; ? = inconclusive; · = no result given; ! = not active in a repeat; [ ] = another dose, or the depositor's remark. Most compounds without a hit are left out; they make up all but 11% or so of the library. Calls come from the whole dose curve; as a rule, active = well fitted curve in the direction sought with a large enough effect; inconclusive = small, poorly fitted or top-dose-only effect, or another doubt; inactive = no such curve, though single readings can be large; an effect the other way counts as inactive or inconclusive. Potency is the fitted concentration of half-maximal effect.
SMILES,G9a inh,PLK1 PBD block,HP1b binding inh,VDR inh,BAZ2B inh,JMJD2A Tudor inh
Cc1c(C(=O)N2CCN(c3ccc(C(F)(F)F)cn3)CC2)oc2ccccc12,9.5%,29.9µM*,19.0%,3.8%,4.5%,-15.3%[11.4 µM]
COC(=O)Cc1csc(NCc2ccccc2)n1,18.7%,-3.9%,-9.2%,7.9%,-8.3%,-35.3%
Cc1nn(-c2ccccc2)c(C)c1/C=N/NC(=O)c1cc(-c2ccccc2)n[nH]1,-0.8%,0.8%,49.6%,-13.0%,2.2%,-9.7%
Cn1cccc1CC(=O)NNC(=S)Nc1ccc(F)cc1,?,-21.3%,12.2%,-3.8%,-11.8%,?
Cc1nc(NCCc2ccccc2)sc1C(=O)N(C)C,25.1µM*,18.9µM*,-17.1%,-26.2%,5.7%,-4.1%
Fc1ccc(C(c2ccc(F)cc2)N2CCN(C/C=C\c3ccccc3)CC2)cc1,-1.0%[21.5 µM],·,·,9.7%,·,·
COc1ccccc1CNC(=O)c1ccc2c(c1)N(Cc1ccc(C)cc1)CCS2,-18.9%[59 µM],·,38.8%,-6.8%,-20.6%,-22.5%
CCSc1nc2sc3c(c2c(=O)n1-c1ccccc1)CCN(C(C)C)C3,?,-12.9%,9.2%,-11.9%,-2.2%,-33.8%
C=CCc1ccc(OC)c(OC)c1,-1.3%[12.7 µM],-2.4%,13.8%,-1.0%,6.2%,-6.1%
O=c1c2cn[nH]c2nc(SCc2cc(=O)n3cc(Br)ccc3n2)n1-c1ccc(Br)cc1,?,21.2µM*,-16.2%,-6.2%,-2.0%,-30.1%
Nc1nc(Cl)nc2c1ncn2[C@@H]1O[C@H](COP(=O)(O)OP(=O)(O)OP(=O)(O)O)[C@@H](O)[C@H]1O,26.7µM*,·,·,2.3%,·,·
COc1ccc2c(c1)CC/C(=C/c1ccncc1)C2=O,5.9%[59 µM],-14.4%,13.0%,?,-31.1%,-15.1%
C#CCOCCOCCOCCNc1nc(N2CCN(C(=O)[C@H](C)n3cc(CCCN=C(N)N)nn3)CC2)nc(N2CCN(C(=O)[C@H](C)n3cc(CCCN=C(N)N)nn3)CC2)n1,79.4µM*,-3.3%,48.3%,-0.3%,-5.5%,-21.4%
O=C1C(Nc2ccccc2)=C(NS(=O)(=O)c2ccccc2)C(=O)c2ccccc21,-8.4%[59 µM],-11.2%,1.7%,-22.9%,-12.9%,-5.4%
CN(Cc1ccc2c(c1)CCCN2C)C(=O)[C@H]1O[C@@H](n2ccc(=O)[nH]c2=O)[C@H](O)[C@@H]1O,·,-12.3%,·,·,·,·
Cc1nn(-c2ccccc2)c(=S)c2ccccc12,12.6µM*,0.5%,37.2%,23.7%,?,6.7%
CCCN1C(=O)c2ccccc2NC1c1ccc(OC)c(COc2ccc([N+](=O)[O-])c(C)c2)c1 (stereo not drawn),·,·,-20.0%[57 µM],-11.5%,·,?
O=C(c1cnccn1)N1CCC2(CCCN(c3cccc(-c4ccccc4)c3)C2)CC1,-20.1%[12.7 µM],·,·,35.5µM*,·,·
COc1ccc(-c2oc3ncn4nc(COc5ccccc5C)nc4c3c2-c2ccc(OC)cc2)cc1,3.5%[59 µM],·,26.8%,-19.6%,0.3%,2.6%
O=C(Nc1cccnc1)c1ccc(NS(=O)(=O)c2cc([N+](=O)[O-])ccc2Cl)cc1,50.1µM*,-5.1%,20.2%,-14.2%,79.4µM*,-17.1%
Cc1nc(Nc2ncc(C(=O)Nc3c(C)cccc3Cl)s2)cc(N2CCN(CCO)CC2)n1,-6.1%[12.7 µM],·,·,0.5%,·,·
O=c1c2ccccc2nc(COc2ccccc2)n1/N=C/c1ccc(O)c(O)c1,3.16µM*,-0.7%,-16.6%,1.3%,44.7µM*,?
CSc1nc(N)c(C#N)c(-c2ccc(Cl)cc2)c1C#N,5.5%[59 µM],-6.4%,20.9%,-4.4%,7.6%,-4.7%
O=C(O)c1cc(N/N=C/C(Cl)=C/c2ccccc2)ccc1Cl,35.5µM*,?,9.1%,-10.3%,35.5µM*,-30.4%
CC1=NN(c2ccccc2)C(=O)/C1=C\C=C1\N(C)c2ccccc2C1(C)C,14.1µM*,22.2%,31.6µM*,-8.3%,10µM*,56.2µM*
SMILES,G9a inh,PLK1 PBD block,HP1b binding inh,VDR inh,BAZ2B inh,JMJD2A Tudor inh
CC1(C)CC2(CC(c3ccccc3F)c3ccc(O)c(O)c3O2)NC(=S)N1 (stereo not drawn),·,18.9µM*,?,21.8%,44.7µM*,39.8µM*
O=C1C(=Cc2ccc(Br)o2)C(=O)c2ccccc21,20µM*,2.67µM*,?,1.2%,12.6µM*,7.94µM*
CC(=O)Nc1ccc(C(=O)NNS(=O)(=O)c2ccc(C)cc2)cc1,20µM*,2.2%,33.3%,16.3%,50.1µM*,8.9%
CC(C)(C)NC(=O)CN(C(=O)CCC(=O)Nc1nccs1)c1ccc(F)cc1,58.6%,0.1%,47.7%,-6.4%,-4.5%,0.0%
COc1ccccc1NS(=O)(=O)c1cc(NC(=O)/C=C/c2cccs2)ccc1N1CCOCC1,-16.9%[59 µM],-12.7%,15.3%,-11.3%,-10.4%,-25.7%
Cc1cc(C)c(C)c(S(=O)(=O)N2C(=S)NC(=O)C2CC(C)C)c1C (stereo not drawn),?,-21.9%,28.8%,5.2%,?,-9.7%
CCCSc1oc(-c2ccco2)nc1S(=O)(=O)c1ccc(Cl)cc1,-22.9%[59 µM],·,26.2%,0.5%,3.6%,1.7%
COc1ccc(C)cc1NC(=O)CSc1nc(=O)n(Cc2ccccn2)c2c1CCC2,?,·,18.6%,6.8%,-8.1%,-10.1%
CCOc1ccc2c(c1)C(c1cccs1)=NNC(c1cccnc1)=N2,-41.6%,-10.1%,-18.7%,-6.5%,70.8µM*,?
CCOC(=O)C1=NOC2C3CC(C12)C1C(=O)N(CCc2ccc(OC)c(OC)c2)C(=O)C31 (stereo not drawn),·,26.7µM*,?,-11.1%,?,35.5µM*
Nc1ccc(Nc2ccccc2N)cc1,?,?,?,-1.5%,35.5µM*,50.1µM*
O=C1C2C(C(=O)N1/N=C/c1cc([N+](=O)[O-])c(O)cc1O)C1C=CC2C12CC2 (stereo not drawn),56.2µM*,?,-19.4%,-13.2%,?,50.1µM*
Cn1c(-c2ccc(F)cc2)cnc1SCC(=O)N1CCCc2ccccc21,44.7µM*,?,?,-21.0%,31.6µM*,-29.1%[57.1 µM]
O=C(COc1ccc2ccc(=O)oc2c1)NCCN1CCOCC1,·,-7.4%,·,·,·,·
NCCc1c(C(=O)O)[nH]c2ccc([N+](=O)[O-])cc12,6.0%[12.7 µM],21.2µM*,-9.6%,?,-12.3%,-10.3%[11.4 µM]
CCOC(=O)c1ccc(NS(=O)C23CC4CC(CC(C4)C2)C3)cc1 (stereo not drawn),5.01µM*,-9.6%,51.9%,8.0%,-4.3%,-28.5%
Cc1ccccc1CS(=O)(=O)c1cn(CC(=O)N2CCOCC2)c2ccccc12,·,-5.9%,31.2%,-21.7%,?,-14.0%
COc1cc(OC)cc(C(=O)Nc2nnc(-c3cccnc3)o2)c1,6.9%,-4.1%,45.0%,-2.2%,56.2µM*,6.1%

# Compound activity as filed in PubChem.
